The values below come from PubChem BioAssay (NCATS).

Records with an inconclusive call do not appear. The source made the active and inactive calls. Calls come from the whole dose curve; as a rule, active = well fitted cell-killing curve with a large enough effect; inconclusive = small, poorly fitted or top-dose-only effect, or effect the other way; inactive = flat fitted curve, though single readings scatter.
% is set by controls: 0 for no effect and ±100 for the full control effect; potency is the fitted concentration of half-maximal effect.

The subject of the first test is OV90. In words: Primary qHTS to identify gynecologic anti-cancer compounds using libraries of approved drugs and bioactive compounds (AID 1345084). Note: nearly all actives have a fitted effect of over 55% in size. The following applies: Gynecologic cancer cell panel viability, ATPlite luminescence, 48 h; series mostly up to 57.5 µM; activity change, negative = cytotoxicity: at the top concentration. Summed up: (§1)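 Cell viability after 48 h drug treatment, ATPlite luminescence readout; five doses.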
`Fc1ccc(CN2CCC(Nc3ccc(C(F)(F)F)nn3)CC2)cc1F`: the “activity change, negative = cytotoxicity” value is 1.16% (inactive). As to `Cc1nc(N2CCN(C(=O)c3ccco3)CC2)c2c3c(sc2n1)CCCC3`, the “activity change, negative = cytotoxicity” value is -5.21% (inactive). Same read-out and setting: the figure for `CC(F)(F)CN1CCOc2c(nn(-c3ccccc3Cl)c2-c2ccc(Cl)cc2)C1=O` is 11.9% (inactive); for `C=CC(=O)N1CCCC(n2nc(-c3ccc(Oc4ccccc4)cc3)c3c(N)ncnc32)C1` (stereo not drawn) it is 8.8% (inactive); for `CN(C)c1cccc(Oc2cnc(Nc3cccc(O)c3)nc2)c1` it is 2.95% (inactive). As for `CC1CC(=O)C2=C(C1)C1OC1C1(O)C2C(=O)c2cccc(O)c2C1O` (stereo not drawn), the “activity change, negative = cytotoxicity” value is -7.13% [at 38.5 µM] (inactive). As for `NCC1CCN(c2nccc(-c3ccc4ccccc4c3)n2)CC1`, the “activity change, negative = cytotoxicity” value is -9.72% (inactive). In the case of `O=C(Nc1nc2cc(C(F)(F)F)cc(NC3CC3)n2n1)c1cccnc1`, the “activity change, negative = cytotoxicity” value was 0.845% (inactive). For the compound `OC1CCC(Nc2nc(-c3ccccc3)nc3[nH]ccc23)CC1` (stereo not drawn), the “activity change, negative = cytotoxicity” value is 4.98% (inactive). Take `COC(=O)CC1OC(C)C2=C(O)c3c(O)cccc3C(=O)C23OC13` (stereo not drawn): the Potency was 10 µM (active). Take `Cc1nc2ccc(CN(C)c3ccc(C(=O)NC(CCC(=O)O)C(=O)O)s3)cc2c(=O)[nH]1` (stereo not drawn): the “activity change, negative = cytotoxicity” value was -20% (inactive). As for `COC1CC(=O)C23C(=O)NC(Cc4c[nH]c5ccccc45)C2C(C)C2(C)OC2C3/C=C/CC(C)CC1O` (stereo not drawn), the “activity change, negative = cytotoxicity” value is -22.7% [at 25.3 µM] (inactive). Take `Cn1cc(-c2cnn3c(N)c(Br)c([C@@H]4CCCNC4)nc23)cn1`: the “activity change, negative = cytotoxicity” value was -27.9% (inactive). Take `COc1ccc(C[C@H]2COC(=O)[C@@H]2Cc2ccc(O[C@@H]3O[C@H](CO)[C@@H](O)[C@H](O)[C@H]3O)c(OC)c2)cc1OC`: the “activity change, negative = cytotoxicity” value was 10.8% [at 25.3 µM] (inactive). On to `CCC(CC)C(c1ccc(Nc2nc3ccccc3s2)cc1)n1cncn1` (stereo not drawn), for which the Potency is 31.6 µM (active). Turning to `O=C(C1CCCCC1)N(CCN1CCN(c2ccccc2O)CC1)c1ccccn1`, the “activity change, negative = cytotoxicity” value was -8.84% (inactive). Regarding `COC1=CC(=O)C[C@@H](C)[C@@]12Oc1c(Cl)c(OC)cc(OC)c1C2=O`, the “activity change, negative = cytotoxicity” value was -0.687% [at 38.5 µM] (inactive). As to `C/C1=C\[C@@H](C)C[C@@H](C)[C@@H](Cc2cnco2)OC(=O)/C(C)=C/[C@@H](C)C[C@@H](C)[C@@H](Cc2cnco2)OC1=O`, the “activity change, negative = cytotoxicity” value was -14.2% [at 25.3 µM] (inactive).

On to `CC(C)c1ccc(NC(=O)c2cccs2)c(-c2nc3ccccc3[nH]c2=O)c1`, for which the “activity change, negative = cytotoxicity” value was 0.147% (inactive). As to `C=C[C@@]1(C)CCC2C(=CCC3[C@]2(C)CCC[C@@]3(C)C(=O)O)C1` (stereo partly drawn), the “activity change, negative = cytotoxicity” value was -1.48% (inactive). In the case of `CCCSc1nc(N[C@@H]2C[C@H]2c2ccc(F)c(F)c2)c2nnn([C@@H]3C[C@H](OCCO)[C@@H](O)[C@H]3O)c2n1`, the “activity change, negative = cytotoxicity” value was 2.85% (inactive). As for `Cc1cc(C(C)Nc2ccccc2C(=O)O)c2nc(N3CCOCC3)cc(=O)n2c1` (stereo not drawn), the “activity change, negative = cytotoxicity” value is -11.4% (inactive).

Consider `FC(F)(F)c1ccccc1-c1cc(C(F)(F)F)c2nc(C3=NOC4(CCCCC4)C3)[nH]c2c1`, for which the “activity change, negative = cytotoxicity” value was 1.41% (inactive). Still for that read-out and setting: the figure for `N#C/C(=C1\Nc2ccccc2S1)c1ccnc(NCCc2cccnc2)n1` is 4.5% (inactive); for `Cc1sc2c(c1C)C(c1ccc(Cl)cc1)=N[C@H](CC(=O)NCCCCNC(=O)COc1cccc3c1C(=O)N([C@H]1CCC(=O)NC1=O)C3=O)c1nnc(C)n1-2` it is 1.75% (inactive). For `C/C(=C\Cc1c(O)c(Cl)c(C)c(C=O)c1O)CC/C=C(\C)[C@H]1CC(=O)C(C)(C)O1`, the “activity change, negative = cytotoxicity” value is -3.71% [at 25.3 µM] (inactive). On the same count and under the same terms, the figure for `Cn1ncnc1[C@H]1c2n[nH]c(=O)c3cc(F)cc(c23)N[C@@H]1c1ccc(F)cc1` is 5.41% [at 25.3 µM] (inactive). Consider `CC(C)(O)C1Cc2c(ccc(C(=O)CCc3ccccc3)c2O)O1` (stereo not drawn), for which the Potency was 11.2 µM (active). Consider `C[C@H](Oc1cc(-n2cnc3ccc(CN4CCN(C)CC4)cc32)sc1C(N)=O)c1ccccc1C(F)(F)F`, for which the “activity change, negative = cytotoxicity” value was 3.7% (inactive). Take `COc1cc2ncnc(Nc3ccc(O)c(Br)c3)c2cc1OC`: the “activity change, negative = cytotoxicity” value was -0.097% (inactive). On the same count and under the same terms, the figure for `CC1(C)SCCN(S(=O)(=O)c2ccc(Oc3ccncc3)cc2)[C@H]1C(=O)NO` is 3.72% (inactive). Take `CC(O)(C(=O)C1CC1(CO)COC1OC(CO)C(O)C(O)C1O)C1C(O)CC2C3CC=C4CC(O)CC(O)C4(C)C3C(O)CC21C` (stereo not drawn): the Potency was 4.47 µM (active).

The next test deals with PA-1. Described as above. As to conditions: Gynecologic cancer cell panel viability, ATPlite luminescence, 48 h; series mostly up to 57.5 µM; activity change, negative = cytotoxicity: at the top concentration. In outline:
as §1
(In general: ATP-based viability assays read luminescence as a measure of living cells.)
`Fc1ccc(CN2CCC(Nc3ccc(C(F)(F)F)nn3)CC2)cc1F`: the “activity change, negative = cytotoxicity” value was 2.01% (inactive). With `Cc1nc(N2CCN(C(=O)c3ccco3)CC2)c2c3c(sc2n1)CCCC3`, the “activity change, negative = cytotoxicity” value is 3.16% (inactive). `CC(F)(F)CN1CCOc2c(nn(-c3ccccc3Cl)c2-c2ccc(Cl)cc2)C1=O`: the “activity change, negative = cytotoxicity” value is 2.92% (inactive). Same read-out and setting: the figure for `CN(C)c1cccc(Oc2cnc(Nc3cccc(O)c3)nc2)c1` is -1.8% (inactive).

For `CN1CCC(NC(=O)c2cc(-c3c(O)cc(O)cc3Oc3ccc([N+](=O)[O-])cc3)on2)CC1`, the Potency was 0.794 µM (active). Regarding `NCC1CCN(c2nccc(-c3ccc4ccccc4c3)n2)CC1`, the Potency is 14.1 µM (active). `O=C(Nc1nc2cc(C(F)(F)F)cc(NC3CC3)n2n1)c1cccnc1`: the Potency is 7.08 µM (active).

Regarding `OC1CCC(Nc2nc(-c3ccccc3)nc3[nH]ccc23)CC1` (stereo not drawn), the “activity change, negative = cytotoxicity” value was 4.55% (inactive). With `COC(=O)CC1OC(C)C2=C(O)c3c(O)cccc3C(=O)C23OC13` (stereo not drawn), the Potency is 3.98 µM (active). Take `Cn1ncc(Cl)c1-c1cc(C(=O)N[C@H](CN)Cc2ccc(F)c(F)c2)sc1Cl`: the “activity change, negative = cytotoxicity” value is -22.8% (inactive). With `CCC(C)CC(=O)OC1C(=O)C(CO)=CC(O)C1C(C)C` (stereo not drawn), the Potency was 31.6 µM (active). On to `Nc1ncnc2c1nc(Cl)n2C1OC2COP(=O)(O)OC2C1O` (stereo not drawn), for which the Potency was 8.91 µM (active).

As for `CCC(CC)C(c1ccc(Nc2nc3ccccc3s2)cc1)n1cncn1` (stereo not drawn), the Potency is 22.4 µM (active).

With `O=C(C1CCCCC1)N(CCN1CCN(c2ccccc2O)CC1)c1ccccn1`, the “activity change, negative = cytotoxicity” value was 1.74% (inactive).

Take `C/C1=C\[C@@H](C)C[C@@H](C)[C@@H](Cc2cnco2)OC(=O)/C(C)=C/[C@@H](C)C[C@@H](C)[C@@H](Cc2cnco2)OC1=O`: the “activity change, negative = cytotoxicity” value is -25.4% [at 25.3 µM] (inactive).

Take `CC(C)c1ccc(NC(=O)c2cccs2)c(-c2nc3ccccc3[nH]c2=O)c1`: the “activity change, negative = cytotoxicity” value was -12.8% (inactive).

In the case of `CCCSc1nc(N[C@@H]2C[C@H]2c2ccc(F)c(F)c2)c2nnn([C@@H]3C[C@H](OCCO)[C@@H](O)[C@H]3O)c2n1`, the “activity change, negative = cytotoxicity” value is -0.0102% (inactive). With `FC(F)(F)c1ccccc1-c1cc(C(F)(F)F)c2nc(C3=NOC4(CCCCC4)C3)[nH]c2c1`, the “activity change, negative = cytotoxicity” value is 3.76% (inactive). `Cc1sc2c(c1C)C(c1ccc(Cl)cc1)=N[C@H](CC(=O)NCCCCNC(=O)COc1cccc3c1C(=O)N([C@H]1CCC(=O)NC1=O)C3=O)c1nnc(C)n1-2`: the Potency was 1.58 µM (active).

As for `CCCn1ncc(CN2CCCC(C(=O)c3cccc(OC(C)C)c3)C2)c1C` (stereo not drawn), the “activity change, negative = cytotoxicity” value was -21.1% (inactive). Regarding `Cn1ncnc1[C@H]1c2n[nH]c(=O)c3cc(F)cc(c23)N[C@@H]1c1ccc(F)cc1`, the Potency was 1 µM (active). Regarding `CC(C)(O)C1Cc2c(ccc(C(=O)CCc3ccccc3)c2O)O1` (stereo not drawn), the Potency is 12.6 µM (active). In the case of `C[C@H](Oc1cc(-n2cnc3ccc(CN4CCN(C)CC4)cc32)sc1C(N)=O)c1ccccc1C(F)(F)F`, the Potency is 11.2 µM (active). As to `Nc1nc2c(ncn2C2OC3COP(=O)(O)OC3C2O)c(=O)[nH]1` (stereo not drawn), the “activity change, negative = cytotoxicity” value was 0.488% (inactive).

For `CC1(C)SCCN(S(=O)(=O)c2ccc(Oc3ccncc3)cc2)[C@H]1C(=O)NO`, the “activity change, negative = cytotoxicity” value is -7.82% (inactive). On to `CC(O)(C(=O)C1CC1(CO)COC1OC(CO)C(O)C(O)C1O)C1C(O)CC2C3CC=C4CC(O)CC(O)C4(C)C3C(O)CC21C` (stereo not drawn), for which the Potency is 1.78 µM (active).
